Laboratory results from PubChem BioAssay (NCI).
Compounds without any hit were thinned out: in the full panel of roughly 83,000, 20% have a hit.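 A percent growth of 40 corresponds to 60% growth inhibition; 0 means no net growth; -100 means all cells died. Active threshold: below 10.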 Unmarked numbers belong to inactive results. Active and inactive are the calls of the source.

Key:
Experiment in all cases: NCI-60 one-dose screen, 48 h (100 = growth as untreated, 0 = no growth, -100 = all killed)
Details in all cases: 10 µM unless noted
[1] = system: NCI-H23 lung
[2] = system: NCI-H226 lung
[3] = system: NCI-H322M lung
[4] = system: HOP-62 NSCLC
[5] = system: NCI-H460 lung
[6] = system: NCI-H522 lung
[7] = system: A549/ATCC NSCLC
[8] = system: 786-0 renal
[9] = system: COLO 205 colon
[10] = system: DU-145 prostate
[11] = system: K-562 leukemia
[12] = system: MALME-3M melanoma
[13] = system: MDA-MB-231 breast
[14] = system: RXF 393 renal
[15] = system: SF-268 CNS
[16] = system: SF-295 CNS
[17] = system: SF-539 CNS
[18] = system: UACC-257 melanoma
[19] = system: M14 melanoma
[20] = system: HCT-15 colon

| SMILES | growth [1] | growth [2] | growth [3] | growth [4] | growth [5] | growth [6] | growth [7] | growth [8] [%] | growth [9] | growth [10] [%] | growth [11] | growth [12] | growth [13] | growth [14] | growth [15] | growth [16] | growth [17] | growth [18] [%] | growth [19] | growth [20] |
| --- | --- | --- | --- | --- | --- | --- | --- | --- | --- | --- | --- | --- | --- | --- | --- | --- | --- | --- | --- | --- |
| CCCCCCCCSc1ncnc2c1ncn2CO | 50.8% | 58.5% | 140% | 82.7% | 86.6% | 66.4% | 102% | 85.5 | 104% | 90.9 | 73.7% | 118% | 98.2% | 55.2% | 97.6% | 67.7% | 86.3% | 81.6 | 97.7% | 97.1% |
| O=C(Nc1cccc([N+](=O)[O-])c1)c1cccc(C(=O)Nc2cccc([N+](=O)[O-])c2)c1 | 107% | 71% | 77.1% | 106% | 74% | 22.5% | 59.9% | 73.9 | 120% | 84.5 | 91.2% | 49.5% | 83.1% | 29.4% | 30.2% | 67.3% | 84.3% | 77 | 85.4% | 85.5% |
| CCC(O)C(C)(C)C (stereo not given) | 102% | 106% | 127% | 115% | 105% | 106% | 94.2% | 111 | 114% | 108 | 108% | 117% | 117% | 111% | 113% | 97% | 113% | 99.3 | 105% | 102% |
| Cc1cc(N2CCOCC2)nc(N2CCOCC2)n1 | 94.6% | 110% | 92.2% | 82.2% | 99.4% | 78.6% | 98.1% | 92.7 | 118% | 117 | 112% | 107% | 114% | 118% | 100% | 113% | 97.5% | 105 | 105% | 102% |
| COc1ccc2c(c1)C(=O)c1c-2c(OCCN(C)C)nc2cc(OC)ccc12 | -57.2% (active) | -25.7% (active) | 19.7% | 14.9% | -70.7% (active) | -22.1% (active) | -43.6% (active) | 36.1 | 2.84% (active) | 29 | -47.7% (active) | -39.9% (active) | 1.22% (active) | -8.64% (active) | 35.7% | 31.8% | 15% | 20.5 | 11.6% | -63.4% (active) |
| CC(C)[O-].CC(C)[O-].CN(CCN(C)Cc1cc(F)cc(F)c1[O-])Cc1cc(F)cc(F)c1[O-].[Ti+4] | 6.91% (active) | 25.6% | 0.494% (active) | -5.62% (active) | -27.8% (active) | -32.3% (active) | 2.03% (active) | 19.1 | 1.34% (active) | 17.7 | 8.81% (active) | -55.4% (active) | 11% | -79.1% (active) | 6.13% (active) | -9.78% (active) | -0.0224% (active) | 17.1 | -41.9% (active) | 15.5% |
| Cc1cc(C)c2c(c1)N1OC(C2)C[C@H]1/C=C/c1ccccc1 (stereo not given in full) | 88.5% | 77.6% | 81.3% | 111% | 112% | 84.7% | 95.2% | 102 | 111% | 117 | 88.2% | 103% | 101% | 115% | 107% | 108% | 111% | 113 | 104% | 88.7% |
| Cc1cc(=O)n2n1-c1ccc(Cl)cc1NC(=O)C2 | 109% | 93.9% | 85.6% | 104% | 112% | 96.2% | 100% | 108 | 115% | 111 | 104% | 103% | 122% | 104% | 109% | 98.2% | 99% | 89 | 115% | 101% |
| CC(c1ccccn1)C(C)(O)C(C)c1ccccn1 (stereo not given) | 104% | 103% | 118% | 101% | 113% | 112% | 106% | 107 | 108% | 101 | 103% | 121% | 92.8% | 115% | 100% | 107% | 99.7% | 99.8 | 90.6% | 97.4% |
| COc1ccc(C2=NN(C(C)=O)C(c3cc(OC)c(OC)c(OC)c3)C2)cc1 (stereo not given) | 101% | 119% | 119% | 105% | 108% | 67.7% | 108% | 108 | 108% | 107 | 75.4% | 120% | 109% | 111% | 94.4% | 95.4% | 91.5% | 113 | 98.3% | 84.6% |
| COc1cc(C2CC(c3ccc(C)cc3)=NN2C(C)=O)ccc1Oc1ccnc2cc(Cl)ccc12 (stereo not given) | 59.9% | 45.4% | 79.9% | 16.4% | 32.3% | 41.4% | 68.7% | 21.9 | 99.2% | 74.8 | 93.3% | 94.7% | 35.7% | 26.7% | 41.9% | 14.9% | 23.1% | 102 | 106% | 90.7% |
